Laboratory results from PubChem BioAssay AID1159580 (chemical genetic matrix, 2015).
The campaign covered roughly 5,500 compounds. About 2,000 (36%) were called active. About 18% were inconclusive and are not listed. Cut-off read from the data, not from the text of the source: active = normalized growth mostly below about 0.91 (no sharp cut-off); inconclusive = no clear call, values can overlap the other calls; inactive = mostly above about 0.92. Some of the results follow.

Experiment: chemical genetic growth profiling, strain panel (AID 1159580);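 note: tested at 20 µM; growth read once vehicle control cultures reached saturation at 30 °C; 1 = growth at the plate median or of vehicle wells; lower values mean less growth of the strain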
Settings: growth OD
[1] = S. cerevisiae deletion strains, locus YAL013W, strain DEP1, hits give low values
[2] = S. cerevisiae deletion strains, locus YBR229C, strain ROT2, hits give low values
[3] = S. cerevisiae deletion strains, locus YDL101C, strain DUN1, hits give low values
[4] = S. cerevisiae deletion strains, locus YDL134C, strain PPH21, hits give low values
[5] = S. cerevisiae deletion strains, locus YDR150W, strain NUM1, hits give low values
[6] = S. cerevisiae deletion strains, locus YEL061C, strain CIN8, hits give low values
[7] = S. cerevisiae deletion strains, locus YGR078C, strain PAC10, hits give low values
[8] = S. cerevisiae deletion strains, locus YHR030C, strain SLT2, hits give low values
[9] = S. cerevisiae deletion strains, locus YHR087W, strain rtc3, hits give low values
[10] = S. cerevisiae deletion strains, locus YJR075W, strain HOC1, hits give low values
[11] = S. cerevisiae deletion strains, locus YLR039C, strain RIC1, hits give low values
[12] = S. cerevisiae deletion strains, locus YLR058C, strain SHM2 (second series), hits give low values
[13] = S. cerevisiae deletion strains, locus YLR085C, strain ARP6, hits give low values
[14] = S. cerevisiae deletion strains, locus YLR262C, strain YPT6, hits give low values
[15] = S. cerevisiae deletion strains, locus YML094W, strain GIM5, hits give low values
[16] = S. cerevisiae deletion strains, locus YMR219W, strain ESC1, hits give low values
[17] = S. cerevisiae deletion strains, locus YMR263W, strain SAP30, hits give low values
[18] = S. cerevisiae deletion strains, locus YMR307W, strain GAS1, hits give low values
[19] = S. cerevisiae deletion strains, locus YNL153C, strain GIM3, hits give low values
[20] = S. cerevisiae deletion strains, locus YNL298W, strain CLA4 (second series), hits give low values
[21] = S. cerevisiae deletion strains, locus YNL322C, strain KRE1, hits give low values
[22] = S. cerevisiae deletion strains, locus YNR030W, strain Alg12, hits give low values
[23] = S. cerevisiae deletion strains, locus YOL006C, strain TOP1, hits give low values
[24] = S. cerevisiae deletion strains, locus YPL055C, strain LGE1, hits give low values
[25] = S. cerevisiae deletion strains, locus YPL241C, strain CIN2, hits give low values
[26] = S. cerevisiae deletion strains, locus YPR135W, strain CTF4, hits give low values
[27] = S. cerevisiae strains, strain wild type, hits give low values

Measured: normalized growth

CCc1cccc(C)c1NC(=O)N1CCN(C(=O)OC(C)(C)C)CC1
inactive: [1] 0.992 | [2] 0.99 | [3] 0.987 | [4] 1.01 | [5] 1.03 | [6] 1.01 | [7] 1 | [8] 1.01 | [9] 0.995 | S. cerevisiae deletion strains, locus YJR043C, strain POL32, hits give low values 1 | [10] 0.988 | [11] 1.04 | [12] 0.99 | [13] 1 | [14] 0.984 | [15] 0.991 | [16] 0.984 | [17] 1.01 | [18] 1.05 | [19] 0.994 | [20] 1.02 | [21] 0.999 | [22] 1.01 | [23] 1.01 | [24] 0.987 | [25] 1.03 | [26] 1.01 | [27] 1

CC(N)=NCc1cccc(CN)c1
inactive: [1] 1.02 | S. cerevisiae deletion strains, locus YAL040C, strain CLN3, hits give low values 1.01 | S. cerevisiae deletion strains, locus YCL061C, strain MRC1 (second series), hits give low values 1.01 | [5] 1.01 | S. cerevisiae deletion strains, locus YDR363W, strain ESC2, hits give low values 1.02 | S. cerevisiae deletion strains, locus YER002W, strain NOP16, hits give low values 1.03 | [18] 1.03 | S. cerevisiae deletion strains, locus YNL175C, strain NOP13, hits give low values 1.02 | S. cerevisiae deletion strains, locus YNL197C, strain WHI3, hits give low values 1 | S. cerevisiae deletion strains, locus YNL224C, strain SQS1, hits give low values 1 | S. cerevisiae deletion strains, locus YOR083W, strain WHI5 (second series), hits give low values 0.996 | [25] 1.01

CCSC(SCC)[C@H](O)[C@@H](O)[C@H](O)CO
inactive: [1] 0.976 | [2] 0.992 | [3] 0.993 | [4] 1.01 | [5] 0.995 | [6] 0.998 | [7] 0.981 | [8] 0.939 | [9] 0.98 | [10] 0.994 | [11] 0.992 | [12] 0.993 | [13] 1.05 | [14] 0.904 | [15] 1.02 | [16] 1 | [17] 0.994 | S. cerevisiae deletion strains, locus YNL128W, strain TEP1, hits give low values 1 | [19] 0.988 | [20] 0.988 | [21] 0.985 | [22] 0.992 | [23] 1.01 | [24] 1 | [25] 1.04 | [26] 0.922 | [27] 0.992
